Source: PubChem BioAssay (NCI)
Compounds without any hit were thinned out: in the full panel of roughly 79,000, 15% have a hit. Unmarked numbers belong to inactive results. The source made the active and inactive calls. No stated cut-off is given here; in the data, active means growth inhibition above about 70%; inactive means the rest. Where a SMILES comes first, the peptide text is derived from it. The star is where a group is joined. Cbz = O=C(OCc1ccccc1)*

Experiment: NCI Yeast Anticancer Drug Screen. Data for the cln2 rad14 strain (AID 165);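 further: 0% = growth equal to vehicle treated cultures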
Settings: S. cerevisiae cln2 rad14 strain, at 50.0 µM, stronger effect = higher value
Method in brief: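 Each compound was tested on cln2 rad14 yeast. Inhibition of growth was calculated against vehicle-exposed controls.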
Compound `COc1cc(O)c(C(C)=O)c(OC)c1` has a growth inhibition of -31.1%. `Cc1n[nH]c(=O)n1Nc1ccccc1` gave a growth inhibition of 13.3%. In the case of `O=S(=O)(Cc1c(Cl)c(Cl)c(Cl)c(Cl)c1Cl)c1ccc(Cl)cc1`, the growth inhibition is reported as -17.8%. Work on `CCC(=O)C1(CCCN(C)C)c2ccccc2Sc2ccccc21` yielded a growth inhibition of -38.1%. With `O=C1OCCC1(Cc1ccc(Cl)cc1)Cc1ccc(Cl)cc1` the growth inhibition was 10.4%. For `NC(=O)c1ncnc2nc[nH]c12`, the growth inhibition was -29.1%. `Oc1cc2nc3ccccc3nc2c2ccc(Br)cc12` showed a growth inhibition of -44.6%. For `Cn1ccc(=S)c2ccccc21`, the growth inhibition was -56.1%. With `Cc1c(-c2ccc3c(c2)OCO3)sc(N)c1C#N` the growth inhibition was 4.25%. In the case of `C/C=C(\C)C(=O)N1c2ccccc2CC1c1c(C)[nH]c2ccccc12` (stereo not given), the growth inhibition is reported as 19.9%. `CCCc1ccc(N=Cc2cc(OC)c(OC)c(OC)c2)cc1` showed a growth inhibition of 4.4%. `O=NN(CCCl)C(=O)Oc1ccc2ccccc2c1` showed a growth inhibition of -24.8%. Work on `CC(=O)Nc1cccc(OCCOc2ccccc2[N+](=O)[O-])c1` yielded a growth inhibition of 3.15%. `COC1C(O)CC(OC2CC(OC3CC(O[C@@H]4C(=O)c5c(cc6cc(OC7CC(OC8CC(O)C(O)C(C)O8)C(O)C(C)O7)c(C)c(O)c6c5O)C[C@H]4[C@H](OC)C(=O)[C@@H](O)[C@@H](C)O)OC(C)C3O)OC(C)C2O)OC1C` (stereo not given in full) showed a growth inhibition of 43.7%. Compound `NC(CO)C(O)c1ccc([N+](=O)[O-])cc1` (stereo not given) has a growth inhibition of -7.25%. Compound `Cc1no[n+]([O-])c1NC(=O)OCc1ccccc1` has a growth inhibition of -37.8%. With `COC1/C=C/OC2(C)Oc3c(C)c(O)c4c(O)c(c5c(nc(-c6ccco6)n5-c5ccccc5)c4c3C2=O)NC(=O)/C(C)=C\C=C\C(C)C(O)C(C)C(O)C(C)C(OC(C)=O)C1C` (stereo not given) the growth inhibition was 14.2%. `Cc1ccc(C(C)C)nc1` showed a growth inhibition of 25.2%. Work on `Cc1c2oc3c(C)ccc(C(=O)NCCN4CCN(c5ccccc5)CC4)c3nc-2c(C(=O)NCCN2CCN(c3ccccc3)CC2)c(N)c1=O` yielded a growth inhibition of -11.3%. For `CNC(=O)Nc1ccc(Cl)cc1C(=O)O`, the growth inhibition was -72.2%. With `O=C(CNC(=O)C(CCC(=O)OCc1ccccc1)NC(=O)OCc1ccccc1)NCC(=O)Oc1ccc([N+](=O)[O-])cc1` (stereo not given) the growth inhibition was 9.3%. In the case of `O=C(Nc1ccn(CCI)c(=O)n1)c1ccccc1`, the growth inhibition is reported as 14.4%. `CC1(C(=O)O)CCC(C(=O)Nc2ccccc2)C1(C)C` (stereo not given) showed a growth inhibition of -0.35%. Compound `NNc1cc(S(=O)(=O)O)cc(C(=O)O)c1O` has a growth inhibition of -1.65%. `CC(=O)O[C@H]1C[C@H]2[C@@H](OC(C)=O)/C=C3\C[C@](C)(C(=O)[C@H](O)C(=C1C)C2(C)C)[C@@H](O)C[C@@H]3OC(=O)[C@H](O)[C@H](c1ccccc1)N(C)C` gave a growth inhibition of -10.3%. For `COC(=O)COc1cc2c(cc1C(C)c1ccc(O)cc1)OCO2` (stereo not given), the growth inhibition was 99.1% (active). Work on `NC(=O)CO` yielded a growth inhibition of 5.35%. In the case of `N=c1c2ccccc2nc2oc3ccc(Cl)cc3n12`, the growth inhibition is reported as -0.45%. `COC(=O)C1CC=CCCC1=O` (stereo not given) showed a growth inhibition of 12.2%. With `COc1ccc(-c2cc(=O)c3c(O)cc(O)c(-c4cc(-c5cc(=O)c6c(O)cc(OC)cc6o5)ccc4OC)c3o2)cc1` the growth inhibition was 24.6%. With `O=C1ON(c2ccccc2)C(c2cccc(Cl)c2)N1c1ccccc1` (stereo not given) the growth inhibition was 3.25%. Compound `O=C(O)c1ccc(B(O)O)cc1[N+](=O)[O-]` has a growth inhibition of 8.7%. For `CC(C)C(NC(=O)C(Cc1ccc(O)cc1)NC(=O)OCc1ccccc1)C(=O)O` (stereo not drawn) (Cbz-Tyr-Val-OH; configuration not given here), the growth inhibition was -29.6%. `COc1cccc(-c2nc(-c3cnccn3)n(C3OC(CO)C(O)C3O)n2)c1` (stereo not given) showed a growth inhibition of 11.6%. Compound `O=C1C(=Cc2cccnc2)C(=O)c2ccccc21` has a growth inhibition of 18.9%. `O=C(Cc1c[nH]c2ccccc12)N/N=C/c1ccccc1[N+](=O)[O-]` showed a growth inhibition of 1.1%. In the case of `N=C(N)SCc1cn2ccccc2n1`, the growth inhibition is reported as 1.35%. `CSCCC(NC=O)C(=O)O` (stereo not given) showed a growth inhibition of 1.05%. `O=c1ccc2cc(Cl)ccc2o1` showed a growth inhibition of -16.4%. In the case of `COC(=O)C12OCC34C(CC(C(C)=O)C(C)(CC(=O)O)C3C(O)C1O)OC(=O)C(OC(=O)/C=C(\C)C(C)C)C24` (stereo not given), the growth inhibition is reported as 9%.

Experiment: NCI Yeast Anticancer Drug Screen. Data for the bub3 strain (AID 167)
Settings: S. cerevisiae bub3 mutant strain, at 50.0 µM, stronger effect = higher value
Method in brief: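 Screening used yeast with an engineered genetic alteration affecting cell cycle control. Compound-exposed cultures were compared with vehicle cultures, and reduced growth was taken as inhibition.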
Compound `COc1cc(O)c(C(C)=O)c(OC)c1` has a growth inhibition of -0.2%. In the case of `Cc1n[nH]c(=O)n1Nc1ccccc1`, the growth inhibition is reported as 1.5%. For `O=S(=O)(Cc1c(Cl)c(Cl)c(Cl)c(Cl)c1Cl)c1ccc(Cl)cc1`, the growth inhibition was 2.4%. `CCC(=O)C1(CCCN(C)C)c2ccccc2Sc2ccccc21` showed a growth inhibition of -2.35%. With `O=C1OCCC1(Cc1ccc(Cl)cc1)Cc1ccc(Cl)cc1` the growth inhibition was 1.45%. Work on `NC(=O)c1ncnc2nc[nH]c12` yielded a growth inhibition of -20.4%. `Oc1cc2nc3ccccc3nc2c2ccc(Br)cc12` gave a growth inhibition of -17.7%. `Cn1ccc(=S)c2ccccc21` gave a growth inhibition of -2.15%. `Cc1c(-c2ccc3c(c2)OCO3)sc(N)c1C#N` showed a growth inhibition of 20.6%. In the case of `C/C=C(\C)C(=O)N1c2ccccc2CC1c1c(C)[nH]c2ccccc12` (stereo not given), the growth inhibition is reported as 23.8%. For `CCCc1ccc(N=Cc2cc(OC)c(OC)c(OC)c2)cc1`, the growth inhibition was -8%. In the case of `O=NN(CCCl)C(=O)Oc1ccc2ccccc2c1`, the growth inhibition is reported as 6.2%. Work on `CC(=O)Nc1cccc(OCCOc2ccccc2[N+](=O)[O-])c1` yielded a growth inhibition of 4.7%. `COC1C(O)CC(OC2CC(OC3CC(O[C@@H]4C(=O)c5c(cc6cc(OC7CC(OC8CC(O)C(O)C(C)O8)C(O)C(C)O7)c(C)c(O)c6c5O)C[C@H]4[C@H](OC)C(=O)[C@@H](O)[C@@H](C)O)OC(C)C3O)OC(C)C2O)OC1C` (stereo not given in full) showed a growth inhibition of 49.5%. Compound `NC(CO)C(O)c1ccc([N+](=O)[O-])cc1` (stereo not given) has a growth inhibition of -12.2%. For `Cc1no[n+]([O-])c1NC(=O)OCc1ccccc1`, the growth inhibition was -15.3%. With `COC1/C=C/OC2(C)Oc3c(C)c(O)c4c(O)c(c5c(nc(-c6ccco6)n5-c5ccccc5)c4c3C2=O)NC(=O)/C(C)=C\C=C\C(C)C(O)C(C)C(O)C(C)C(OC(C)=O)C1C` (stereo not given) the growth inhibition was -18.8%. `Cc1ccc(C(C)C)nc1` showed a growth inhibition of 22.5%. Compound `Cc1c2oc3c(C)ccc(C(=O)NCCN4CCN(c5ccccc5)CC4)c3nc-2c(C(=O)NCCN2CCN(c3ccccc3)CC2)c(N)c1=O` has a growth inhibition of -3.9%. Work on `CNC(=O)Nc1ccc(Cl)cc1C(=O)O` yielded a growth inhibition of -13.7%. With `O=C(CNC(=O)C(CCC(=O)OCc1ccccc1)NC(=O)OCc1ccccc1)NCC(=O)Oc1ccc([N+](=O)[O-])cc1` (stereo not given) the growth inhibition was 4%. `O=C(Nc1ccn(CCI)c(=O)n1)c1ccccc1` showed a growth inhibition of 15.2%. With `CC1(C(=O)O)CCC(C(=O)Nc2ccccc2)C1(C)C` (stereo not given) the growth inhibition was -13.1%. With `NNc1cc(S(=O)(=O)O)cc(C(=O)O)c1O` the growth inhibition was 42.1%. `CC(=O)O[C@H]1C[C@H]2[C@@H](OC(C)=O)/C=C3\C[C@](C)(C(=O)[C@H](O)C(=C1C)C2(C)C)[C@@H](O)C[C@@H]3OC(=O)[C@H](O)[C@H](c1ccccc1)N(C)C` gave a growth inhibition of -1.4%. For `COC(=O)COc1cc2c(cc1C(C)c1ccc(O)cc1)OCO2` (stereo not given), the growth inhibition was 99.2% (active). Compound `NC(=O)CO` has a growth inhibition of 5.7%. Compound `N=c1c2ccccc2nc2oc3ccc(Cl)cc3n12` has a growth inhibition of 15.6%. `COC(=O)C1CC=CCCC1=O` (stereo not given) showed a growth inhibition of 43.7%. `COc1ccc(-c2cc(=O)c3c(O)cc(O)c(-c4cc(-c5cc(=O)c6c(O)cc(OC)cc6o5)ccc4OC)c3o2)cc1` showed a growth inhibition of 27.3%. Work on `O=C1ON(c2ccccc2)C(c2cccc(Cl)c2)N1c1ccccc1` (stereo not given) yielded a growth inhibition of 9.25%. Work on `O=C(O)c1ccc(B(O)O)cc1[N+](=O)[O-]` yielded a growth inhibition of 34.9%. In the case of `CC(C)C(NC(=O)C(Cc1ccc(O)cc1)NC(=O)OCc1ccccc1)C(=O)O` (stereo not drawn) (Cbz-Tyr-Val-OH; configuration not given here), the growth inhibition is reported as -3.15%. In the case of `COc1cccc(-c2nc(-c3cnccn3)n(C3OC(CO)C(O)C3O)n2)c1` (stereo not given), the growth inhibition is reported as -45%. With `O=C1C(=Cc2cccnc2)C(=O)c2ccccc21` the growth inhibition was 6.7%. `O=C(Cc1c[nH]c2ccccc12)N/N=C/c1ccccc1[N+](=O)[O-]` gave a growth inhibition of 14.7%. Work on `N=C(N)SCc1cn2ccccc2n1` yielded a growth inhibition of -27.6%. `CSCCC(NC=O)C(=O)O` (stereo not given) showed a growth inhibition of 5.75%. Work on `O=c1ccc2cc(Cl)ccc2o1` yielded a growth inhibition of 18.1%. `COC(=O)C12OCC34C(CC(C(C)=O)C(C)(CC(=O)O)C3C(O)C1O)OC(=O)C(OC(=O)/C=C(\C)C(C)C)C24` (stereo not given) gave a growth inhibition of 7.6%.
